Screening data deposited in PubChem by National Center for Advancing Translational Sciences (NCATS).
Rows were chosen to be rich in hits. Some 7.3% of all compounds tested hit in one or more screens of this group.
p53 reactivator – restores transcriptional activity of mutant p53 | Potency, µM (top dose mostly 92.2 µM), for inactives: at the highest dose activity change, positive = activation, most hits filed as activators | H1299 p53-A138V BP100-luciferase reporter, luminescence, 24 h | AID 504706 | hit rate 0.063% among 320,000; further: % of control where 0% means no effect; nearly all actives have a fitted effect of over 45% in size
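H1299 (p53-null), stable ts p53-A138V + BP100-Luc; 1000 cells/well, Opti-MEM/10% FBS; cpd 4 pt, 1:5; 24 h, 37 deg C, 5% CO2; detection reagent 10 min RT; luminescence.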
FLuc modulator – inhibits or activates purified firefly luciferase, miR-21 counter-screen; Potency, µM (top dose mostly 57.5 µM), inactives show at the highest dose activity change, negative = inhibition, actives largely listed as inhibitors; purified FLuc, Km substrates, luminescence inhibition; hit rate 6.9% among 360,000; P08659;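 further: plate controls were vehicle for no effect and reference inhibitor for full effect; nearly all actives have a fitted effect of over 55% in size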
Target sequence (P08659 whole entry, looked up): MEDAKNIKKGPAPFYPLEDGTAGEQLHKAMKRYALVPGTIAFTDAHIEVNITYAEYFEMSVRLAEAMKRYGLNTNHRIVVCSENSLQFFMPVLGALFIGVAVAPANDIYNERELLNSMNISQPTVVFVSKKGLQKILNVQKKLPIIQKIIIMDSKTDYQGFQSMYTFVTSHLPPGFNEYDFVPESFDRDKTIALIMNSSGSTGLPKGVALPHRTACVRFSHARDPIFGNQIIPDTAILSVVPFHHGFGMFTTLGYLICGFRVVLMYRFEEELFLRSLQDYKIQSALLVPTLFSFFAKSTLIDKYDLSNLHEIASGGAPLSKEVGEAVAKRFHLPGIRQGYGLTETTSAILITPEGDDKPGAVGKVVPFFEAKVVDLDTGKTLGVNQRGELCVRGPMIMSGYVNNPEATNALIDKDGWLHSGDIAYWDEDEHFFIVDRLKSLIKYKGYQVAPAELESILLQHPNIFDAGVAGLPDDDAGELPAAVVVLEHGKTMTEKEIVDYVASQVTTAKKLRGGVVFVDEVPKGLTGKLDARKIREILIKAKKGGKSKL
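Purified P. pyralis luciferase (10nM final) with 10uM D-luciferin and 10uM ATP (Km levels) in 50mM Tris acetate pH 7.5, 10mM Mg acetate, 0.01% Tween-20, 0.05% BSA; qHTS 6-point titration, ~60 µM downward; luminescence read.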
NPC1 promoter act – NPC1 promoter activation; Huh7 NPC1 promoter luciferase reporter, 24 h; Potency, µM (series often up to 9.22 µM), without a hit: at the highest dose activation, most hits filed as activators; hit rate 2.4% among 320,000; AID 485313; further: % of control where 0% means no effect; nearly all actives have a fitted effect of over 60% in size
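Cells: Huh7 expressing luciferase under the NPC1 promoter, 1500/well. Seeded 2 h, compound added, incubated 24 h at 37 °C. Luciferase reagent, 10 min ambient, then luminescence.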
ELG1 genotox – genotoxicity induction in ELG1-luciferase HEK293T cells | HEK293T ELG1-luciferase reporter, luminescence, 16 h | Potency, µM (series often up to 46 µM), without a hit: at the top dose activity change, positive = activation, usual class: activators | hit rate 1.3% among 330,000; further: % of control where 0% means no effect; nearly all actives have a fitted effect of over 60% in size
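Cells (2,000/well) expressing the ELG1-luciferase fusion are dosed by pin tool and kept 16 hr at 37 °C, 5% CO2. Signal comes from ONE-Glo luciferase reagent after 30 min at room temperature.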
SMN2 splice up – increases expression of the SMN2 splice variant; AID 1458; hit rate 2.8% among 210,000; HEK293 SMN2-luciferase splicing reporter, luminescence, 30-36 h; Potency, µM (series often up to 46.1 µM), inactives show at the top dose activity change, positive = activation, actives largely listed as activators; further: % of control where 0% means no effect; nearly all actives have a fitted effect of over 55% in size
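qHTS luciferase splicing reporter: luminescence rises when SMN2 exon 7 is included in transfected HEK293 cells. Compound exposure lasted 30-36 h at 37C, with 4.5 mM final sodium butyrate as control, followed by a ONE-Glo read.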
Rab9 prom act – activators of Rab9 promoter | Huh7 Rab9 promoter-luciferase reporter, luminescence, 24 h | Potency, µM (series often up to 9.22 µM), without a hit: at the top dose activation, negative = inhibition, actives largely listed as activators | hit rate 2.8% among 320,000 | AID 485297; further: % of control where 0% means no effect; nearly all actives have a fitted effect of over 60% in size
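Steps: seed 1500 Huh7 Rab9-luc cells per well, rest 2 h at 37 °C; add compound in DMSO; incubate 24 h; add luciferase reagent, 10 min ambient; read luminescence.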
* hit, by the source's call; [ ] = remark or other dose. The call rests on the fitted dose curve; in most records, active means well fitted curve in the direction sought with a large enough effect; inconclusive means small, poorly fitted or top-dose-only effect, or another doubt; inactive means no such curve, though single readings can be large; an effect the other way counts as inactive or inconclusive. Potency means the concentration at half of the fitted maximal effect.

COc1ccc(C(=O)NNC(=O)CCC(=O)Nc2cc(C)on2)cc1 was read as p53 reactivator 2%, FLuc modulator inconclusive, NPC1 promoter act -2%, ELG1 genotox 2%, SMN2 splice up 8% and Rab9 prom act 2%.
For C=CCOc1ccc(/C=C/C(C)=N\O)cc1 the results were p53 reactivator 26%, FLuc modulator 6.7µM*, NPC1 promoter act 2.8µM*, ELG1 genotox inconclusive and Rab9 prom act 2.8µM*.
For CCOC(=O)c1[nH]c(C)c(C(=O)Nc2ccc(F)cc2)c1C the results were p53 reactivator 3%, FLuc modulator 3%, NPC1 promoter act 1%, ELG1 genotox 21%, SMN2 splice up 6% and Rab9 prom act -5%.
`CCOC(=O)CNc1c(-c2ccc(O)cc2)nc2ccc(Cl)cn12` gave p53 reactivator 13%, FLuc modulator 15µM*, NPC1 promoter act 20%, ELG1 genotox inconclusive, SMN2 splice up 38% and Rab9 prom act 29%.
N#C/C(=C\c1ccc(O)c(O)c1)C(=O)N1CCc2ccccc21 was read as p53 reactivator -6%, FLuc modulator inconclusive, NPC1 promoter act -11%, ELG1 genotox -5% and Rab9 prom act -11%.
CCc1cccc(C)c1NC(=O)C1CCCN1C(=O)NCc1ccccc1 (stereo unspecified) was read as p53 reactivator 2%, FLuc modulator 1%, NPC1 promoter act -5%, ELG1 genotox 0% and Rab9 prom act -2%.
Screening NC(=O)c1cc([N+](=O)[O-])ccc1NCc1cccc([N+](=O)[O-])c1 returned p53 reactivator -6%, FLuc modulator 0%, NPC1 promoter act -2%, ELG1 genotox 7% and Rab9 prom act -2%.
For CCCC(=O)Nc1cc(-c2nc3ncccc3o2)ccc1Cl the results were p53 reactivator 9%, FLuc modulator 1%, NPC1 promoter act -1%, ELG1 genotox -2% and Rab9 prom act 10%.
For Cc1ccc(C(=O)N2CCC(N3CCC(C(=O)N4CCOCC4)CC3)CC2)cc1C the results were p53 reactivator 0%, FLuc modulator 0%, NPC1 promoter act -5%, ELG1 genotox -3% and Rab9 prom act -2%.
Screening COc1ccc(NC(=O)CSc2nc(N)c3cc4c(nc3n2)CC(C)(C)OC4)cc1 returned p53 reactivator 5%, FLuc modulator inconclusive, NPC1 promoter act 23%, ELG1 genotox 9% and Rab9 prom act inconclusive.
Screening CCOC(=O)C1(Cc2cccc(OC)c2)CCCN(C(=O)CNC(C)=O)C1 (stereo unspecified) returned FLuc modulator 15µM*, NPC1 promoter act inconclusive, ELG1 genotox inconclusive and Rab9 prom act 3.2µM*.
Screening Brc1ccccc1OCCCCn1cnc2ccccc21 returned p53 reactivator 2%, FLuc modulator 11µM*, NPC1 promoter act -4%, ELG1 genotox inconclusive, SMN2 splice up -46% and Rab9 prom act -1%.
For O=C(COc1ccc(Cl)cc1Cl)Nc1cccc(-c2ccc(N3CCOCC3)nn2)c1 the results were p53 reactivator 10%, FLuc modulator 0.43µM*, NPC1 promoter act inconclusive, ELG1 genotox 1.8µM* and Rab9 prom act 1µM*.
For Cc1nc2cc(NC(=O)Nc3ccccc3Cl)ccc2n1C the results were p53 reactivator -1%, FLuc modulator 0.38µM*, NPC1 promoter act 0.089µM*, ELG1 genotox 0.92µM* and Rab9 prom act 0.89µM*.
`COc1ccc(C=C2c3ccccc3C(=O)c3ccccc32)c(OC)c1` gave p53 reactivator 5%, FLuc modulator -4%, NPC1 promoter act -6%, ELG1 genotox inconclusive and Rab9 prom act -24%.
Cc1ccc(C)c(Nc2cc(C)nc3ncnn23)c1 was read as FLuc modulator 0%, NPC1 promoter act inconclusive, ELG1 genotox 18% and Rab9 prom act 0.1µM*.
Screening C/C(=C\c1ccccc1)C(=O)Nc1ccc(Cl)cn1 returned p53 reactivator -24%, FLuc modulator inconclusive, NPC1 promoter act 1.8µM*, ELG1 genotox 9.2µM* and Rab9 prom act 0.79µM*.
